Source: PubChem BioAssay (several laboratories)
SENP6 inh: SENP6 protease inhibition; Recombinant SENP6 catalytic domain, aminoluciferin luminescence; AID 2599; inhibition, % at 10 µM; Q9GZR1; 1.8% of 330,000 active;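 active means inhibition above about 50% at the single tested dose, limit read from the data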
Target sequence (Q9GZR1 628-1112 limits assumed): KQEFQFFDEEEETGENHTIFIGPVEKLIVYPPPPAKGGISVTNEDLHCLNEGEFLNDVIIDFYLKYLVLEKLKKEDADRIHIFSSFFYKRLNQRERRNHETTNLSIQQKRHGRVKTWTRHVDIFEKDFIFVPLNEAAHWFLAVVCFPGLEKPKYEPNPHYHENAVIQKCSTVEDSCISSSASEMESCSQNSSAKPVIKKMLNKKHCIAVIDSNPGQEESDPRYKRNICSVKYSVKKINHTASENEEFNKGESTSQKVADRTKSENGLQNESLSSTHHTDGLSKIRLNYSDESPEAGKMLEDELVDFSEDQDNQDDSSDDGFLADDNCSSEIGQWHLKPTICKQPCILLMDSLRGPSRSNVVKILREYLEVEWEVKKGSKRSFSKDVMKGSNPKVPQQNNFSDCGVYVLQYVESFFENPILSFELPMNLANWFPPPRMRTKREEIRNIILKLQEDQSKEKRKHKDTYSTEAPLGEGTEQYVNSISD
SENP8 block-1: SENP8 (human) protease inhibition | inhibition, % at 20 µM | 0.64% of 360,000 active | recombinant SENP8, Nedd8 substrate fluorescence; in the data active means inhibition mostly above about 40%, no sharp cut-off; inactive means mostly below about 27%
Target sequence (Q96LD8 whole entry, looked up): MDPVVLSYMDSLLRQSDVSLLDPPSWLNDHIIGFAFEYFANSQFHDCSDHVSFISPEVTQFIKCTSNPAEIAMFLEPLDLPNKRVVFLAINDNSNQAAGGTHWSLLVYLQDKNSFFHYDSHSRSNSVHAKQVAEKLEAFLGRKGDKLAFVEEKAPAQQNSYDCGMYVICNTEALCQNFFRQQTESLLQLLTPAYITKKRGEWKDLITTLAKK
SENP8 block-2: blocks the human protease SENP8; Q96LD8; purified SENP8, Z-RLRGG-aminoluciferin cleavage, luminescence; inhibition, % at 10 µM; 1.2% of 330,000 active; in the data active means inhibition above about 50%
HSP90 refold inh: blocks HSP90-mediated luciferase refolding in reticulocyte lysate | Rabbit reticulocyte lysate, luciferase refolding luminescence, 3 h | inhibition, % at 5.6 µM | 0.91% of 290,000 active;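 active means inhibition above the screen-wide mean plus 3 SD, computed separately per campaign, cut at about 16% in these data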;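 further: inhibitors lower the luminescence because luciferase stays unfolded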
SENP7 block: SENP7 protease inhibition; recombinant SENP7, Z-RLRGG-aminoluciferin luminescence, 40 min; inhibition, % at 5 µM; 1.5% of 330,000 active;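 active means inhibition above about 50% at the single test dose, limit read from the data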
Large screens that a line does not name were inactive. A selection: hits, their analogues and other compounds. The true share with any hit is near 2.7%.

Cc1ccc(N=Nc2ccc(O)c3ncccc23)cc1	SENP8 block-1 42.9 (no result: SENP6 inh, SENP8 block-2, SENP7 block)
CCCn1c(SCC(=O)Nc2cccc(C(=O)OC)c2)nnc1-c1cccnc1	none
CCn1cc(-c2ccnc3cc(C(=O)O)nn23)c(C)n1	SENP8 block-2 95
COc1cccc(NC(=S)/C(=C(\[O-])c2ccc(C)c([N+](=O)[O-])c2)[n+]2ccccc2)c1	SENP8 block-1 39
COc1ccc(CNC(=O)c2cn(Cc3ccccc3OC)c(=O)s2)cc1	none (no result: SENP6 inh, SENP8 block-2, HSP90 refold inh, SENP7 block)
Cc1c(/C(O)=C2\C(=O)C(=O)N(CCCN(C)C)C2c2ccccc2)cnn1-c1ccccc1 (stereo not drawn)	HSP90 refold inh 42.0
CN(C)c1ccc([N+](=O)[O-])cc1C(=O)O	none
O=C1C(NS(=O)(=O)c2cccs2)=C(N2CCN(c3cccc(Cl)c3)CC2)C(=O)c2ccccc21	SENP8 block-1 69.7
CCCOC(=O)c1ccc(-c2ccc(C=O)o2)cc1	HSP90 refold inh 36
Cc1ccc(C2C(C(=O)c3cc4ccccc4o3)=C(O)C(=O)N2CCN(C)C)o1 (stereo not drawn)	none (no result: SENP6 inh, SENP8 block-2, HSP90 refold inh, SENP7 block)
CCOC(=O)c1c2c(n(-c3ccc(OC)cc3)c1C)C(=O)C(=O)c1ccccc1-2	SENP8 block-1 110 (no result: SENP6 inh, SENP8 block-2, HSP90 refold inh, SENP7 block)
Cc1[nH]c2ccccc2c1N=Nc1ccc(F)cc1	SENP8 block-1 47
Cc1ccsc1/C=N/NC(=O)c1cccs1	none
CCOC(=O)N1CCN(C2=C(NS(=O)(=O)c3ccc(NC(C)=O)cc3)C(=O)c3ccccc3C2=O)CC1	SENP8 block-1 73.2
O=C(c1ccc(Cl)cc1)N1CCCCC(Sc2nnc(-c3ccc4c(c3)OCO4)o2)C1=O (stereo not drawn)	HSP90 refold inh 31
Cc1cc(-c2nc3ccccc3s2)ccc1N	none (no result: SENP6 inh, SENP8 block-2, HSP90 refold inh, SENP7 block)
Cc1nn(-c2ccc3ccccc3c2)c(=O)c2ccccc12	none
O=C(NCCc1ccccc1)C(=O)NCC1OCCCN1S(=O)(=O)c1cc(F)ccc1F (stereo not drawn)	HSP90 refold inh 16
COc1ccc(C(=O)Nc2ccc3[nH]ncc3c2)cc1	none
CC1CCCN(C2=C(NS(=O)(=O)c3ccc(Br)cc3)C(=O)c3ccccc3C2=O)C1 (stereo not drawn)	none
Cc1nc2c(nc1C)C(=O)c1ccccc1C2=O	SENP8 block-1 65 (no result: SENP6 inh, SENP8 block-2, HSP90 refold inh, SENP7 block)
O=C1N/C(=N/O)S/C1=C/c1cccc([N+](=O)[O-])c1	SENP6 inh 57
COC(=O)C1CCN(C(=O)c2cc3ccccc3oc2=O)CC1	none
COc1cccc(/C=C2\SC(=S)N(CCCC(=O)N3CCCC3)C2=O)c1	SENP6 inh 78, SENP7 block 65
O=C1C(=Cc2cccn2-c2ccc(O)cc2)C(=O)c2ccccc21	SENP8 block-1 28
COc1cc2sc3ccc(C#Cc4ccc(N)cc4)cc3c(=O)c2cc1OC	none (no result: HSP90 refold inh)
O=C1NN(c2cccc(Br)c2)C(=O)/C1=C/c1ccc(-c2cc([N+](=O)[O-])ccc2O)o1	SENP8 block-1 51
COc1cc(-c2nc(-c3ccc(Br)o3)no2)cc(OC)c1OC	none
O=[N+]([O-])c1nn(-c2ccc3c(c2)OCCO3)n(O)c1=NC1CCCCC1	none
CN(C)S(=O)(=O)c1ccc(NC(=O)/C=C/c2ccccc2Cl)cc1	none
O=C(CCCn1cnc([N+](=O)[O-])n1)Nc1cccc(Cl)c1Cl	none
Cc1ccc(/C=C2\SC(=S)N(CCC(=O)NNS(=O)(=O)c3ccccc3)C2=O)cc1	SENP8 block-1 59
Cc1ccc2nc(-c3cccnc3)oc2c1	none
CC(=O)Nc1cc(OC(C)=O)c2nonc2c1OC(C)=O	SENP6 inh 82.2, SENP8 block-2 70.4, HSP90 refold inh 84.7, SENP7 block 92.3
Cc1ccc(NC2C(=O)NC(=O)NC2=O)cc1	SENP8 block-1 72.5 (no result: SENP6 inh, SENP8 block-2, HSP90 refold inh, SENP7 block)
Cc1ccc2c(c1)-c1c(ssc1=S)C(C)(C)N2C(=O)CSc1nncn1C	SENP8 block-1 43
CCOP(=O)(C1=C(O)C(=O)C(C(C)(C)C)=CC1=O)c1ccccc1 (stereo not drawn)	SENP8 block-1 86.9 (no result: SENP6 inh, SENP8 block-2, SENP7 block)
CCCC[n+]1ccn(C2=C([O-])c3ccccc3C(=O)/C2=N\S(=O)(=O)c2ccccc2)c1	SENP8 block-1 78
CCOc1ccc(C2CC(c3ccccc3C)n3ncnc3N2)cc1 (stereo not drawn)	none
CN1CCC/C1=C/C=C1\SC(=S)NC1=O	SENP8 block-1 82 (no result: SENP6 inh, SENP8 block-2, SENP7 block)
Cc1nc([N+](=O)[O-])c(Br)n1Cc1ccc(Cl)c(Cl)c1	none (no result: SENP6 inh, SENP8 block-2, SENP7 block)
COc1ccc(-c2nc3ccccn3c2C=O)cc1	SENP6 inh 62, SENP7 block 55
CCOc1cc(C2CC(=O)NC3=C2C(=O)C(C(=O)OC)C(C)C3)cc(Cl)c1O (stereo not drawn)	none
Nc1[nH]n(-c2ccccc2)c(=O)c1N=Nc1ccc2ncsc2c1	SENP8 block-1 56
COc1ccc(CC2=C(O)c3ccccc3C(=O)C2=O)cc1	SENP8 block-1 68.4
COc1cc(C(O)c2nc3ccccc3s2)cc(OC)c1OC (stereo not drawn)	none
CC1OC2CC(=O)OC2C2=C1C(=O)c1c(O)cccc1C2=O (stereo not drawn)	SENP8 block-1 99 (no result: SENP6 inh, SENP8 block-2, HSP90 refold inh, SENP7 block)
Cc1cc(=O)n2nc(N3CCCC3C(=O)NCc3ccccn3)sc2n1 (stereo not drawn)	none
C#CCOCCOCCOCCNc1nc(N2CCN(C(=O)[C@H](CCC(=O)O)n3cc(C(N)CC(C)C)nn3)CC2)nc(N2CCN(C(=O)[C@H](CCC(=O)O)n3cc(C(N)CC(C)C)nn3)CC2)n1 (stereo partly drawn)	HSP90 refold inh 17
COc1ccc(C(=O)Nc2ccc(N3CCCC3)cc2)cc1	none
CC1(C)CC(N=C2C([N+](=O)[O-])=CC=C3C2=NC2(CCCCC2)N3O)CC(C)(C)N1	SENP8 block-1 50
COc1ccccc1OCCCCCNCCO	none
COc1ccc(C)c2sc(=NC(=O)c3ccc(C(C)=O)cc3)n(C)c12	SENP6 inh 89, SENP8 block-2 82, SENP7 block 97
Oc1cc(O)cc(-c2cc3ccc(O)cc3o2)c1	SENP8 block-2 53.2 (no result: HSP90 refold inh)
CC(CCC(C)C(C)(C)C)[C@@H]1CC[C@H]2C3C[C@H](OS(O)(=S)=S)[C@H]4C[C@H](OS(O)(=S)=S)[C@@H](OS(O)(=S)=S)C[C@]4(C)[C@H]3CC[C@]12C (stereo partly drawn) (tested in a mixture with another compound)	SENP8 block-2 54 (no result: HSP90 refold inh)
c1ccc(-c2ccccc2-c2nc(-c3ccncc3)no2)cc1	none
Cc1[nH]n(-c2ccccc2)c(=O)c1-c1ccccc1	none
CCOc1ccc(C=NNc2ccc(S(=O)(=O)Nc3ccccc3C(=O)O)cc2[N+](=O)[O-])cc1OC	SENP8 block-1 51.8 (no result: HSP90 refold inh)
Cc1cc2cc(CNC(=O)c3ccc(Br)o3)ccc2[nH]1	none (no result: HSP90 refold inh)
CC(=O)Nc1cccc(C(=O)Nc2ccccc2C(=O)O)c1	none
COCCn1c(C)cc(C(=O)CSc2nnc3ccccn23)c1C	HSP90 refold inh 49.8
CC[C@@H]1C/C=C\Cc2ccccc2[C@H](C(=O)C[C@@H](O)CC(C)=O)OC1=O	none (no result: HSP90 refold inh)
Cc1cccc2c(N=NC(=O)c3ccc(NS(=O)(=O)c4cccs4)cc3)c(O)[nH]c12	none (no result: HSP90 refold inh)
COc1ccc(C2C(C#N)=C(N)OC3=C2C(=O)CCC3)c(OC)c1OC (stereo not drawn)	none
CCOc1ccc2c(c1)-c1c(ssc1=S)C(C)(C)N2C	SENP8 block-1 46.7
CCN1CCN(C(c2cc(OC)ccc2OC)c2nnnn2Cc2ccccc2)CC1 (stereo not drawn)	none
CCOC(=O)CNC(=O)CN1C(=O)CC(c2ccccc2)S(=O)(=O)c2ccccc21 (stereo not drawn)	none
COC/C=C/C1=CC2=CC(=O)C(C)(OC(=O)c3cnc4ccccc4n3)C(=O)C2=CN1CCc1ccccn1 (stereo not drawn)	none (no result: SENP8 block-1, HSP90 refold inh)
